According to PubChem BioAssay AID1159580 (chemical genetic matrix, 2015):
Several values for one entry are separate records, joined by “and”; a condition that tells them apart may be missing. Equal entries are not always repeated. Among all 5,500 compounds or so, about 2,000 (36%) were called active. Not shown: some 18% with an inconclusive outcome. Rule as the data show it: active = normalized growth mostly below about 0.91 (no sharp cut-off); inconclusive = no clear call, values can overlap the other calls; inactive = mostly above about 0.92. This is one part of the list.

Test: chemical genetic growth profiling, strain panel (AID 1159580);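 also: tested at 20 µM; growth read once vehicle control cultures reached saturation at 30 °C; 1 = growth at the plate median or of vehicle wells; lower values mean less growth of the strain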
Settings: S. cerevisiae deletion strains, growth OD

Measured: normalized growth

CC[C@@]1(O)C(=O)OCc2c1cc1n(c2=O)Cc2cc3cc(O)ccc3nc2-1
inactive: locus YAL021C, strain ccr4, stronger effect = lower value 1.05 | locus YAL026C, strain drs2, stronger effect = lower value 1.01 | locus YAL030W, strain snc1, stronger effect = lower value 1.02 | locus YBL061C, strain skt5, stronger effect = lower value 1.01 | locus YBR009C, strain hhf1, stronger effect = lower value 0.972 | locus YBR021W, strain FUR4, stronger effect = lower value 1.01 | locus YBR023C, strain chs3, stronger effect = lower value 1.02 | locus YBR171W, strain sec66, stronger effect = lower value 1.02 | locus YBR229C, strain ROT2, stronger effect = lower value 1.01 | locus YBR231C, strain swc5, stronger effect = lower value 0.98 | locus YBR279W, strain paf1, stronger effect = lower value 1.03 | locus YCL011C, strain gbp2, stronger effect = lower value 1.02 | locus YCL016C, strain dcc1, stronger effect = lower value 1.01 | locus YCL029C, strain bik1, stronger effect = lower value 0.992 | locus YCL069W, strain vba3, stronger effect = lower value 1.01 | locus YCR088W, strain abp1, stronger effect = lower value 1.01 | locus YDL005C, strain med2, stronger effect = lower value 1.02 | locus YDL035C, strain GPR1, stronger effect = lower value 1.01 | locus YDL040C, strain nat1, stronger effect = lower value 1.02 | locus YDL074C, strain BRE1, stronger effect = lower value 1 | locus YDL101C, strain DUN1, stronger effect = lower value 1.03 | locus YDL185W, strain tfp1, stronger effect = lower value 0.996 | locus YDL192W, strain arf1, stronger effect = lower value 0.983 | locus YDR001C, strain nth1, stronger effect = lower value 0.992 | locus YDR069C, strain doa4, stronger effect = lower value 1.01 | locus YDR101C, strain arx1, stronger effect = lower value 0.986 | locus YDR137W, strain rgp1, stronger effect = lower value 0.997 | locus YDR159W, strain sac3, stronger effect = lower value 0.946 | locus YDR162C, strain NBP2, stronger effect = lower value 1.02 | locus YDR195W, strain ref2 1.01 | locus YDR297W, strain sur2, stronger effect = lower value 0.987 | locus YDR318W, strain mcm21, stronger effect = lower value 0.992 | locus YDR334W, strain swr1, stronger effect = lower value 1.04 | locus YDR335W, strain msn5, stronger effect = lower value 0.997 | locus YDR388W, stronger effect = lower value 0.989 | locus YDR392W, strain spt3, stronger effect = lower value 0.976 | locus YDR502C, strain sam2, stronger effect = lower value 0.973 | locus YEL003W, strain gim4, stronger effect = lower value 0.995 | locus YEL037C, strain rad23, stronger effect = lower value 1.01 | locus YEL061C, strain CIN8 (second series), stronger effect = lower value 1.01 | locus YEL061C, strain CIN8, stronger effect = lower value 1.01 | locus YER015W, strain faa2, stronger effect = lower value 0.993 | locus YER016W, strain bim1, stronger effect = lower value 1.02 | locus YER110C, stronger effect = lower value 0.991 | locus YER111C, strain swi4, stronger effect = lower value 1.01 | locus YER155C, strain BEM2 (second series), stronger effect = lower value 0.972 | locus YER155C, strain BEM2, stronger effect = lower value 1.01 | locus YER167W, strain BCK2, stronger effect = lower value 1.01 | locus YFR010W, strain ubp6, stronger effect = lower value 0.972 | locus YGL078C, strain dbp3, stronger effect = lower value 0.99 | locus YGL086W, strain mad1, stronger effect = lower value 0.988 | locus YGL167C, strain pmr1, stronger effect = lower value 1.01 | locus YGL173C, strain kem1, stronger effect = lower value 0.97 | locus YGL227W, strain vid30, stronger effect = lower value 1.01 | locus YGL240W, strain doc1, stronger effect = lower value 0.947 | locus YGL248W, strain PDE1, stronger effect = lower value 1.03 | locus YGL253W, strain hxk2, stronger effect = lower value 1 | locus YGR078C, strain PAC10, stronger effect = lower value 1.02 | locus YGR135W, strain pre9, stronger effect = lower value 0.991 | locus YGR252W, strain gcn5, stronger effect = lower value 0.972 | locus YHR013C, strain ard1, stronger effect = lower value 1.03 | locus YHR027C, strain rpn1, stronger effect = lower value 1 | locus YHR030C, strain SLT2, stronger effect = lower value 1.02 and 0.974 | locus YHR079C, strain IRE1 (second series), stronger effect = lower value 0.981 | locus YHR079C, strain IRE1, stronger effect = lower value 0.952 | locus YHR094C, strain hxt1, stronger effect = lower value 0.98 | locus YHR129C, strain ARP1, stronger effect = lower value 1.01 | locus YHR142W, strain chs7, stronger effect = lower value 1.02 | locus YHR200W, strain rpn10, stronger effect = lower value 1.01 | locus YIL066C, strain RNR3, stronger effect = lower value 1.01 | locus YIL073C, strain SPO22, stronger effect = lower value 0.985 | locus YIL125W, strain kgd1, stronger effect = lower value 0.992 | locus YIR030C, strain dcg1, stronger effect = lower value 0.981 | locus YJL092W, strain hpr5, stronger effect = lower value 0.992 | locus YJL095W, strain BCK1 (second series), stronger effect = lower value 1.02 | locus YJL095W, strain BCK1, stronger effect = lower value 1.04 and 0.957 | locus YJL115W, strain asf1, stronger effect = lower value 0.984 | locus YJL129C, strain trk1, stronger effect = lower value 1 | locus YJL134W, strain LCB3, stronger effect = lower value 1.02 | locus YJL154C, strain vps35, stronger effect = lower value 1 | locus YJL164C, strain tpk1, stronger effect = lower value 1.01 | locus YJL166W, strain qcr8, stronger effect = lower value 0.99 | locus YJL168C, strain set2, stronger effect = lower value 0.989 | locus YJL187C, strain SWE1 (second series), stronger effect = lower value 1.02 | locus YJL187C, strain SWE1, stronger effect = lower value 1.02 | locus YJR043C, strain POL32, stronger effect = lower value 0.993 | locus YJR066W, strain TOR1, stronger effect = lower value 0.986 | locus YKL009W, strain mrt4, stronger effect = lower value 1.04
